# High-throughput results as filed in PubChem.
# GLP1R ag: qHTS of GLP-1 Receptor Agonists. Potency, µM (titrated, usually from 45.6 µM), for inactives: at the top dose activation, actives largely listed as activators. AID 624172, 2012. Glucagon-like peptide 1 receptor (Homo sapiens), P43220. 380,000 tested, 0.007% active. HEK293 GLP-1R CRE-luciferase, luminescence, 4-6 h; cells express a hypersensitive GLP-1R form; note: potency is the fitted concentration of half-maximal effect; % of control where 0% means no effect
# PTHR1 agonist: qHTS for PTHR1 Agonists: Primary Screen; Potency, µM (series often up to 115 µM), for inactives: at the highest dose activation, usual class: activators; Parathyroid hormone/parathyroid hormone-related peptide receptor (Homo sapiens), Q03431; 410,000 tested, 0.075% active; HEK293 GP2 PTHR1 cells, GloSensor cAMP luminescence, 1 h; note: potency is the fitted concentration of half-maximal effect; nearly all actives have a fitted effect of over 55% in size
# Target sequence (Q03431 whole entry, looked up): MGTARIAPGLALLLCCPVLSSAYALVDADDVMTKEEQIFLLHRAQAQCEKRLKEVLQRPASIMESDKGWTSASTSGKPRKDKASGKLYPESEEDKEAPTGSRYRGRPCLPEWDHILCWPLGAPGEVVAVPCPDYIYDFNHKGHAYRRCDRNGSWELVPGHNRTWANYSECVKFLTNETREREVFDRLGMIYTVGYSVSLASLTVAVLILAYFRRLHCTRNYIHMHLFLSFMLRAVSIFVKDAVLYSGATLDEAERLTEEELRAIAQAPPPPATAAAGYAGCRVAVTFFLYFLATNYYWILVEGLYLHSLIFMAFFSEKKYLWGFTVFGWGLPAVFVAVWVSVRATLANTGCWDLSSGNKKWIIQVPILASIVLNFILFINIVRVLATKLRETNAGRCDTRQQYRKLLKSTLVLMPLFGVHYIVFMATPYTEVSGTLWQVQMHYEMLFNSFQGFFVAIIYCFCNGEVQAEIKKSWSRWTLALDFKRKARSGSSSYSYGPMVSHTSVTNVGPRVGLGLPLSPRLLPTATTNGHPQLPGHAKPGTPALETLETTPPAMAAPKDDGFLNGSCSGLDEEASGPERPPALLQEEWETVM
#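 HEK-293-derived GP2 cells expressing PTHR1 and a GloSensor cAMP reporter, 3,000/well, plated overnight, given luciferin plus IBMX (each 0.5 mM as added) for 1 h at 37 °C, then compound for 1 h at 37 °C. Luminescence was read after 15 min at room temperature.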
# GLP1R cytotox: qHTS of GLP-1 Receptor Inverse Agonists: Cytotox Screen; HEK293 cAMP-luciferase reporter cells, luminescence, 24 h; 410,000 tested, 0.13% active; AID 624418, 2012; Potency, µM (highest dose often 38.3 µM), without a hit: top-dose activity change, negative = inhibition, most hits filed as inhibitors;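 note: loss of luciferase light is scored as toxicity; potency is the fitted concentration of half-maximal effect; % is set by controls: 0 for no effect and ±100 for the full control effect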
#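 Cells in DMEM/10% Nu serum/1% pen-strep, 1536-well format. Pre-incubated 12 h, dosed with 23 nL compound, incubated a further 24 h. Luciferase detection, 12 min at room temp, luminescence.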
# Pin1 inhibitor: qHTS Assay to Find Inhibitors of Pin1 | Peptidyl-prolyl cis-trans isomerase NIMA-interacting 1 (Homo sapiens), Q13526 | Potency, µM (series often up to 115 µM), for inactives: at the top dose activity, negative = inhibition, actives largely listed as inhibitors | 390,000 tested, 0.009% active | Pin1 FP peptide displacement, HiFluor488, 10 min; active = well fitted inhibition curve with a large enough effect in the polarisation, with a control signal flat, not every such curve was filed as active; inconclusive = small, poorly fitted or top-dose-only effect, or effect the other way, or a change in a side signal; inactive = no such curve, though single readings can be large or run the other way; the % refers to the polarisation; note: potency is the fitted concentration of half-maximal effect; % is set by controls: 0 for no effect and ±100 for the full control effect
# miR-21 act: qHTS Assay for Modulators of miRNAs and/orActivators of miR-21; HeLa miR-21 FLuc reporter, luciferase, 48 h; Potency, µM (titrated, usually from 38.3 µM), without a hit: top-dose activity change, positive = activation, usual class: activators; 340,000 tested, under 10 active; AID 2288, 2010;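 note: % of control where 0% means no effect; miR-21 action dims this reporter so a rising signal means less miR-21 action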
#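 Using DMEM plus 10% FBS, HeLa miR-21-FLuc cells are incubated with test compounds (final up to about 40uM) for 48 hours; firefly luciferase signal is then imaged following reagent-mediated lysis.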
# GLP-1R inv ag: qHTS of GLP-1 Receptor Inverse Agonists (Inhibition Mode) | Glucagon-like peptide 1 receptor (Homo sapiens), P43220 | HEK293 GLP-1R CRE-luciferase, luminescence, 24 h; GLP-1R form is constitutively active | Potency, µM (series often up to 38.3 µM), inactives show at the highest dose activity change, negative = inhibition, hits mostly inhibitors | 410,000 tested, 1.6% active | AID 624417, 2012; note: potency is the fitted concentration of half-maximal effect; % is set by controls: 0 for no effect and ±100 for the full control effect; nearly all actives have a fitted effect of over 55% in size
#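 Inverse agonism was detected as reduced cAMP-driven luciferase luminescence after 24 h compound treatment. The cells were HEK293 clones expressing constitutively active human GLP-1R with the reporter. Reporter-only and GPR119 cell lines served as counterscreen controls.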
# * hit, by the source's call; i = inactive; u = inconclusive; x = no result given; [ ] = dose if it differs, or a comment. An excerpt weighted towards active compounds, which were near 1.7% of everything screened. Unless noted, calls come from the whole dose curve; as a rule, active = well fitted curve in the direction sought with a large enough effect; inconclusive = small, poorly fitted or top-dose-only effect, or another doubt; inactive = no such curve, though single readings can be large; an effect the other way counts as inactive or inconclusive.
SMILES,GLP1R ag,PTHR1 agonist,GLP1R cytotox,Pin1 inhibitor,miR-21 act,GLP-1R inv ag
CC(C)(C)OC(=O)N1CCC(c2cc(-c3cccs3)n[nH]2)CC1,21%,-34%,-4%,u,-4%,10µM*
O=C(Nc1ccc2c(c1)OCCO2)c1ccc(Br)s1,-13%,-47%,u,-3%,-17%,10µM*
COc1ccc(C(=O)Nc2ccc3c(c2)OCCO3)cc1,-7%,i,-40%,-9%,2%,13µM*
CSc1ccc(NC(=O)Nc2cccn(Cc3ccccc3F)c2=O)cc1,-13%,-93%,6%,10%,-5%,u
COc1cc(C2CC(=O)N(Cc3ccc(F)cc3)c3ccccc3S2)cc(OC)c1OC (stereo not given),-7%,-42%,4%,15%,u,11µM*
CN1CCN(Nc2nn3c(=O)c4ccccc4nc3s2)CC1,x,x,x,1%,x,x
Cc1ccc(C2CN(c3ccccc3)CC2C(=O)c2ccc(F)cc2)cc1 (stereo not given),-16%,13%,41%,7%,-7%,10µM*
Oc1ccc(Cl)cc1C1C=C(c2ccc3c(c2)OCO3)NC(c2cc(Br)ccc2F)N1 (stereo not given),x,x,x,13%,x,x
Cc1cc2c(c(=O)n1-c1ccccc1)C1O[C@](c3ccsc3)(Cc3cc(C#N)ccc31)O2,x,x,x,x,0%[7.66 µM],x
CSc1ccc(/C=C/C(=O)c2ccc(NC(=O)C(C)C)cc2)cc1,-12%,i,u,39%,1%,10µM*
Cc1onc(-c2ccccc2)c1C(=O)Nc1ccccc1NC(=O)c1c(-c2ccccc2)noc1C,-4%,i,-2%,-1%,-3%,9%
CCCC[C@@H]1CCCO[C@@](C(=O)NCc2ccccn2)(C(F)(F)F)C1,-4%,-5%,19%,u,x,5µM*
Cc1ccc(C(C)NC(=O)c2c(-c3ccccc3)noc2C)cc1C (stereo not given),1%,i,1%,-1%,0%,7.9µM*
Cc1ccc(S(=O)(=O)N2CCN(c3nc(-c4cccs4)nc4c3ncn4COC(=O)C(C)(C)C)CC2)cc1,x,x,x,-10%,x,x
CCC(Sc1nc2nccnc2c(=O)n1Cc1ccc(OC)cc1)C(=O)NC1CCCCC1 (stereo not given),x,-41%,-8%,-1%,-4%,3%
Cn1c(=O)cc(SCC(=O)NCc2ccc(F)cc2)c2ccc(Cl)cc21,x,i,-4%,-1%,2%,0%
CC(C)=C1C(=O)NN(c2cccc(Cl)c2)C1=O,0%,i,-7%,-6%,-7%,10µM*
CCOC(=O)c1cc(-c2ccc(F)cc2)n(CCC(=O)NCc2ccc(C)cc2)c1C,x,-2%,-6%,-8%,11%,10µM*
COc1ccc(NC(=O)/C(Cl)=C(/Cl)S(=O)Cc2ccccc2Cl)cn1 (stereo not given),-8%,-54%,4µM*,0%,u,u
O=C(NC1CCCCC1)c1cc(C2CC2)nn1-c1ccccc1,6%,-7%,0%,-4%,x,5.6µM*
Cc1ccn2c(Nc3ccccc3C)c(-c3ccc(N4CCOCC4)cc3)nc2c1,x,-2%,-10%,22%,1%,13µM*
O=C(CN(Cc1ccco1)C(=O)c1ccc([N+](=O)[O-])cc1)Nc1ccccc1C(F)(F)F,-6%,-18%,-11%,-8%,x,-6%
O=C(Nc1cccc2ccccc12)OC1C=CS(=O)(=O)C1 (stereo not given),-4%,-1%[57.5 µM],-20%,0%,25%,10µM*
COc1ccc(CCN(C)CC(O)COC(c2ccc(F)cc2)c2ccc(F)cc2)cc1OC (stereo not given),20%,i,u,-7%,5%,5µM*
COc1ccc(C2Nc3ccccc3C(=O)N2Cc2ccco2)cc1CN1C(=O)c2ccccc2C1=O (stereo not given),14%,-5%,-5%,14%,-8%,u
SMILES,GLP1R ag,PTHR1 agonist,GLP1R cytotox,Pin1 inhibitor,miR-21 act,GLP-1R inv ag
O=C(O)c1cc(O)c2c(c1)[C@@H]([C@H]1c3cc(C(=O)O)cc(O)c3C(=O)c3c(O[C@@H]4O[C@H](CO)[C@@H](O)[C@H](O)[C@H]4O)cccc31)c1cccc(O[C@@H]3O[C@H](CO)[C@@H](O)[C@H](O)[C@H]3O)c1C2=O,-5%,-87%,-8%,2.5µM*,x,16%
Cc1onc(-c2ccccc2)c1C(=O)NC(C)c1ccccc1 (stereo not given),6%,-16%,5%,6%,x,-37%
N/C(=N\OC(=O)c1ccccc1)c1ccccn1,-8%,-40%,-13%,-8%,12%,u
Cc1cccc(CCNC(=O)c2nn(C)c3c2CSc2ccccc2-3)c1,x,-48%,3%,0%,-6%,-10%
COc1ccc(O)c(/C=N/NC(=S)NCCc2ccccc2)c1,23%,-16%,6%,5%,28%,2.2µM*
COc1cccc(N/C(SCc2ccccc2F)=C(/C#N)C(=O)NCc2cccs2)c1,-4%,-11%,23%,-5%,-2%,5µM*
O=C1c2ccccc2C(=O)N1c1cccc2ncccc12,x,x,x,-12%,x,x
Cc1cc(-c2ccc(S(=O)(=O)Nc3ccccc3F)s2)on1,x,-25%,u,2%,-1%,-8%
O=[S+]([O-])(c1c(F)cccc1F)N1CCN([S+](=O)([O-])c2c(F)c(F)c(F)c(F)c2F)CC1,x,x,x,1%,x,x
CCOc1cc(C)c(Cl)cc1S(=O)(=O)N(C)C,5%,-9%,0%,-11%,-11%,-17%
CCOC(=O)c1ccc(N2C(=O)c3[nH]nc(-c4ccc(C)cc4)c3C2c2cccs2)cc1 (stereo not given),-5%,-21%,u,11%,u,8.9µM*
COc1cc2sc3ccc(C#CC4(O)CCCCC4)cc3c(=O)c2cc1OC,-1%,-47%,-2%,16%,x,u
Cc1sc(-c2cc3c([nH]c2=O)CC(c2ccccc2)CC3=O)nc1-c1ccc(Cl)cc1 (stereo not given),x,18%,u,u,24%,1.3µM*
CCCCCCC[C@@H](C/C=C/CCC(=O)N(C)C/C(=C/Cl)C/C(=C\C(=O)N1C[C@H](O)CC1=O)OC)OC,4%,-48%,-19%,u,x,11µM*
COc1ccc(N2C[C@H](CSC)[C@@H](CC(=O)Nc3ccc(Br)cc3)C2=O)cc1,4%,-69%,-11%,x,x,u
